Source: PubChem (several laboratories)
This is a sample that favours compounds with a hit; in the whole collection about 1.3% have one here.
Cardiac RTF inh: cardiac RTF calcium desensitization; IANBD-labeled cardiac RTF, Ca2+ fluorescence; inhibition, % at 7.15 µM; 340,000 tested, 0.12% active; AID 493244;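 active means inhibition above the mean inhibition of all tested compounds plus 3 SD, cut at about 17% in these data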;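 further: assay run at fixed EC70 calcium of 1.6 mM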
Keap1-Nrf2 PPI: disrupts human Keap1 binding to Nrf2 peptide; Q14145; Keap1 Kelch-Nrf2 peptide fluorescence polarization, 1536-well; 340,000 tested, 0.15% active; inhibition, % at 9.4 µM; in the data active means inhibition above about 12%;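 further: human Keap1 Kelch domain with fluorescein labeled Nrf2 9mer peptide probe; 0% = neutral control wells and 100% = peptide positive control; higher means more block of Keap1 binding to Nrf2 peptide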
Target sequence (Q14145 whole entry, looked up, the tested form may be a part): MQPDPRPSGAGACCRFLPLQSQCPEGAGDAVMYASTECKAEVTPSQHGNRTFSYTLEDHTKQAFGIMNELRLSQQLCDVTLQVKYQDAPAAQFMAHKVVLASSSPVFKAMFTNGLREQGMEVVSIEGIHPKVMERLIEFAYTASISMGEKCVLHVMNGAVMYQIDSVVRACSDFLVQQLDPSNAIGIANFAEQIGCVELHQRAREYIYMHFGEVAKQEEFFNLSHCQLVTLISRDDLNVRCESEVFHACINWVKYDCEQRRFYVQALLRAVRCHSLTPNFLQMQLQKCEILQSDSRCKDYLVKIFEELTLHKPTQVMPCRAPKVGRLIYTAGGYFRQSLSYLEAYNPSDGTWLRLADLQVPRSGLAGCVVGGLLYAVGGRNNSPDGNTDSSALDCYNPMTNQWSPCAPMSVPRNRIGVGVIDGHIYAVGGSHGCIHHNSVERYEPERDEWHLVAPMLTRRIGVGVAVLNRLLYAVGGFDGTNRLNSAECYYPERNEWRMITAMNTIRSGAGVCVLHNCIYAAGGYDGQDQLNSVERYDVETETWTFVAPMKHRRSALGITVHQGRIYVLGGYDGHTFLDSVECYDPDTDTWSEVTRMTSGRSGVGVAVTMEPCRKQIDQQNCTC
CRFR2-BP ag: CRF-BP/CRF-R2 complex agonism; HEK293 CRF-R2/CRF-BP, calcium dye fluorescence (FLIPR); percent of saturating CRF peptide response; activation, % at 13.2 µM; 350,000 tested, 0.46% active; AID 588473;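 active means activation of at least 50%, plus an integration ratio under a set limit after plate pattern correction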;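 further: plate controls were neutral control wells without compound for no effect and CRF at EC100 for full effect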
C-LANA FP: inhibitors of KSHV LANA C-terminal domain DNA binding. MBP-C-LANA/FAM-LBS DNA binding, fluorescence polarization. inhibition, % at 9 µM. 340,000 tested, 0.078% active. AID 504423;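 active means highest replicate inhibition at or above 60% at 9 µM, even if other replicates fall short; inactive means all replicates below 60% inhibition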;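 further: 0% = neutral control wells and 100% = 4 µM acridine orange control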
CRFBP-R2 block: antagonists of CRF-binding protein/CRF-R2 receptor complex | inhibition, % at 11.8 µM | 350,000 tested, 0.59% active | HEK293 CRF-R2/CRF-BP, CRF-induced calcium fluorescence | AID 588475;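 active means inhibition of the ligand-induced calcium signal above about 50% at the single tested concentration, limit read from the data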
RTF Ca sens act: increases calcium sensitivity of human cardiac regulated thin filaments | activation, % at 7.2 µM | IANBD-labeled TnC RTF fluorescence at EC20 calcium; 0% EC20 calcium, 100% full calcium | AID 493008 | 340,000 tested, 0.24% active;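 active means activation above the mean over all tested compounds plus 3 SD, cut at about 30% in these data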;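 further: rise in fluorescence read as greater calcium sensitivity of cardiac thin filaments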
RTF inh confirm: confirmation of inhibitors of cardiac thin filament calcium sensitivity | 360 tested, 8% active | AID 504635 | inhibition, % at 7.15 µM | shares compounds with Cardiac RTF inh | reconstituted cardiac thin filaments, calcium sensitivity fluorescence; in the data active means inhibition above about 18%
DNA intercal 2: intercalates DNA, flagged as C-LANA false positive | shares compounds with C-LANA FP | 20 tested, under 10 active | AID 588364 | AC50, µM (doses to about 35 µM), inactives show at the highest dose activity change, negative = inhibition | Acridine orange-DNA displacement, fluorescence polarization;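 active means signal drop with an AC50 no more than ten times the top valid dose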
Keap1 TSA: binders of human Keap1 Kelch domain. Keap1 Kelch thermal shift, delta Tm; active compounds read high. AID 651823. max delta Tm, degrees C. shares compounds with Keap1-Nrf2 PPI. 400 tested, 8% active; in the data active means max delta Tm above about 0.48 degrees C
Dye-only ctr: counter-screen for Keap1 thermal shift hits: dye-only artifacts; Sypro Orange dye-only thermal melt, no protein, delta Tm; top dose 26 µM; 140 tested, under 10 active; AID 651858; shares compounds with Keap1-Nrf2 PPI; delta Tm, degrees C (concentration not given with the values);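 active means at highest dose tested, delta Tm positive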
Numbers without * were called inactive; nt = not tested or not shown; + = active, no number.

SMILES	Cardiac RTF inh	Keap1-Nrf2 PPI	CRFR2-BP ag	C-LANA FP	CRFBP-R2 block	RTF Ca sens act	RTF inh confirm	others
CN(C)CCNC(=O)c1sc2nc(-c3ccccc3)cc(C(F)(F)F)c2c1N	-6.8	-0.9	23.9	17.6	-31.6	-1.3	nt
CC(C(=O)O)N1C(=O)/C(=C/C=C/c2ccco2)SC1=S (centres undefined)	86.5*	13.4*	6.1	103.8*	-7.2	-51.0	39.5*	Keap1 TSA=0.77*;Dye-only ctr=-29
S=c1[nH]nc(-c2cc(-c3ccccc3)n[nH]2)n1/N=C/C=C/c1ccco1	nt	nt	0.4	nt	35.9	nt	nt
COc1cccc2c1C(=O)c1c(O)c3c(c(O)c1C2=O)CC(O)(C(C)=O)CC3OC1CC(N(C)C)C(O)C(C)O1 (centres undefined)	-269.2	+	89.2*	117.3*	-49.5	190.0*	nt	Keap1 TSA=-0.12
COc1cc(/C=N/NC(=O)c2c(C)nnn2-c2nonc2N)ccc1O	17.5*	-4.8	-2.4	-0.2	6.7	-1.7	4.8
COc1ccc(-c2cc(C(F)(F)F)c3c(N)c(C(=O)NCCSC)sc3n2)cc1	-77.0	29.2*	66.3*	53.0	-67.4	63.1*	nt	DNA intercal 2=-26.5%;Keap1 TSA=-0.1;Dye-only ctr=-26.7
Oc1cccc2ccc[n+](CC(O)Cn3c4ccccc4c4ccccc43)c12 (centres undefined)	18.5*	3.1	-2.6	1.9	5.6	5.4	-1.1
O=C(CN1C(=O)S/C(=C\C=C\c2ccccc2)C1=O)Nc1ccccc1C(=O)O	-4.3	-2.1	-0.8	5.3	29.0	-1.8	nt
Cc1ccccc1N1CCN(C2=NC(=O)/C(=C\c3cccs3)S2)CC1	18.9*	1.0	3.2	0.1	-27.5	-0.2	0.5
OC(CNCc1ccc(Cl)cc1)COc1ccccc1 (centres undefined)	3.4	-1.3	-1.2	1.6	-1.7	-6.7	nt
Nc1c(/C=C2\C=CC(=O)C(O)=C2)c(=O)nc2sc(CC(=O)N3CCCCC3)nn12	nt	nt	nt	nt	nt	nt	nt	DNA intercal 2=8.3%
Cc1cc(C(=O)NNC(=O)c2cccs2)nn1C(C)(C)C	-1.7	-31.7	1.3	-0.7	9.2	2.1	nt
O=C1/C(=C/C=C/c2ccco2)SC(=S)N1NS(=O)(=O)c1ccccc1	71.1*	27.8*	6.3	110.2*	8.9	-40.1	3.3	Keap1 TSA=1.33*
CCOC(=O)c1c(NC(C)=O)sc2c1CCN(Cc1ccccc1)C2	-14.1	-6.6	27.1	-0.8	-24.3	12.2	nt
CN(NC(=O)COc1ccccc1)C1=NS(=O)(=O)c2ccccc21	29.9*	nt	-1.4	-6.4	21.7	2.5	-3.5
C=CCN(C(=O)Cn1c(C(=O)OC)cc2oc(C)cc21)c1ccccc1	-29.1	-0.8	17.7	-1.6	-11.1	6.6	nt
CC(OC(=O)C1COc2ccccc2O1)C(=O)c1ccccc1 (centres undefined)	nt	nt	0.4	nt	-22.4	nt	nt
COc1ccc2cc3c(nc2c1)OCC3	-11.4	-3.1	1.6	0.2	-1.0	3.8	nt
COc1ccccc1NS(=O)(=O)c1cc(NC(=O)c2sccc2C)ccc1N1CCCC1	24.9*	-2.1	6.4	-0.8	47.1	-5.3	2.6
O=C(OCC(=O)N1CCCCC1)c1cc(S(=O)(=O)N2CCOCC2)c(Cl)cc1Cl	4.4	1.2	0.2	3.4	-4.0	0.1	nt
C=CCOc1c(CNc2cccc(C(=O)O)c2)cccc1OC	-9.1	0.3	-1.0	0.4	-9.5	-0.5	nt
COc1ccc(NC(=S)N2CCN(Cc3ccc(C)cc3)CC2)cc1	5.8	25.9*	-0.3	-1.0	-6.8	0.1	nt	Keap1 TSA=-0.07;Dye-only ctr=-29.5
CCN(C[C@H]1N[C@@](C)(C(=O)OC)[C@H]2C(=O)N(C)C(=O)[C@@H]12)S(=O)(=O)c1ccccc1	-6.0	-2.7	2.5	-2.8	-18.2	2.3	nt
O=C1CCCC(O)=C1N=Nc1ccc(C(=O)O)cc1	11.9	4.9	-0.9	71.3*	6.2	-13.8	nt	DNA intercal 2=4.2%
COCCNC(=O)c1ccccc1-c1nc(-c2ccccc2OC)no1	-4.5	-4.8	4.7	1.0	-1.4	0.9	nt
SMILES	Cardiac RTF inh	Keap1-Nrf2 PPI	CRFR2-BP ag	C-LANA FP	CRFBP-R2 block	RTF Ca sens act	RTF inh confirm	others
COc1ccc(-c2nc(S(=O)(=O)c3ccccc3)c(N3CCN(C)CC3)o2)cc1	nt	nt	-2.2	nt	-17.0	nt	nt
O=C(NC1CCS(=O)(=O)C1)c1ccc(Br)o1 (centres undefined)	5.7	0.6	-1.2	-0.3	2.7	-8.6	nt
Clc1ccc(-c2nnc3sc(-c4ccc(Br)o4)nn23)cc1	-15.5	3.9	52.5*	107.1*	-114.6	2.4	nt	DNA intercal 2=11.5%
O=C(O)c1cc(N2N=C(C(F)(F)F)/C(=C/C=C/c3ccco3)C2=O)ccc1Cl	111.4*	20.8*	4.8	112.8*	3.9	-61.8	56.5*	DNA intercal 2=19.7%;Keap1 TSA=0.68*
Cc1c(Cl)cccc1NS(=O)(=O)c1ccc2c(c1)C1C=CCC1C(c1ccc(C(=O)O)cc1)N2 (centres undefined)	30.9*	-2.9	4.4	110.8*	-10.9	-32.9	-14.2
COC1=CC(=O)C(O)=C(CCCCCCC/C=C/CCCCCCCC2=C(O)C(=O)C=C(OC)C2=O)C1=O	6.8	1.5	-1.0	18.7	3.9	-25.0	nt
CC1(C(=O)OCC(=O)NC(=O)c2ccccc2)CC1(Cl)Cl (centres undefined)	-0.6	-5.3	3.8	0.8	-28.9	0.7	nt
O=C1CSC(c2cccc([N+](=O)[O-])c2)N1c1c(F)cccc1F (centres undefined)	21.5*	-2.8	-2.5	-0.6	1.2	2.7	-5.6
CCC(c1ccc(O)cc1)C(CC)c1ccc(O)cc1 (centres undefined)	3.7	-3.0	0.4	1.7	9.1	1.0	nt
COc1ccc(N=Nc2[nH]c3ccc(C)cc3c2O)cc1	-3.4	0.9	-2.5	-0.5	14.9	5.4	nt
CN(C)S(=O)(=O)c1cc(C(=O)NC2CCSc3ccccc32)ccc1Cl (centres undefined)	nt	nt	nt	nt	nt	nt	nt	DNA intercal 2=-1.3%
Cc1nn(CC(=O)NCCCN2CCCC2)c(=O)c2nn(-c3ccccc3)c(C)c12	19.3*	-1.6	2.5	0.6	-13.5	0.5	-0.7
O=C(C[C@@H]1C/C=C/CC[C@H](Cc2ccc(F)cc2)C(=O)O[C@H](c2ccccc2)CNC1=O)NCCO	3.7	-6.8	4.5	-0.8	-2.2	0.5	nt
O=C(N/N=C\c1ccncc1)c1ccccc1O	16.7	-1.7	-2.1	1.1	-10.7	-4.8	nt
COc1ccc(/C=N/NS(=O)(=O)c2ccc(C)cc2)cc1OC(=O)c1ccccc1	-11.2	-7.4	1.1	0.7	-13.0	12.0	nt
